Screens from PubChem BioAssay.
EBV LMP1 NFkB: inhibitors of Epstein-Barr LMP1-induced NF-kappaB reporter | 0.69% of 350,000 active | AID 504558 | LMP1-induced NF-kappaB luciferase reporter cells, luminescence | inhibition, % at 12.5 µM; in the data active = inhibition above about 41%
HSF-1 act: increases HSF-1 driven luciferase reporter signal. AID 504408. NIH3T3-HGL HSF-1 luciferase reporter, MG132, 8 h; 100% = twice DMSO control signal. 1.7% of 300,000 active. activation, % at 9 µM;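 active = mean replicate activation of at least 50% with a set share of replicates each reaching 50%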
TWEAK Fn14 block: blocks TWEAK-Fn14 interaction in a reporter cell assay; 2% of 360,000 active; inhibition, % at 10 µM; TWEAK-stimulated Fn14 reporter cells, luciferase luminescence, 8 h; in the data active = inhibition above about 50%
HSP90 inh: blocks HSP90-mediated luciferase refolding in reticulocyte lysate; Rabbit reticulocyte lysate, luciferase refolding luminescence, 3 h; inhibition, % at 5.6 µM; 0.91% of 290,000 active; AID 1789;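 active = inhibition above the screen-wide mean plus 3 SD, computed separately per campaign, cut at about 16% in these data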;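 also: inhibitors lower the luminescence because luciferase stays unfolded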
HSF1 inh: HSF1 inhibition. NIH3T3-HGL HSE-luciferase, MG132-induced, luminescence 8 h; hits give low values. activity change, negative = inhibition, % at 7.5 µM (by protocol). 0.77% of 300,000 active. AID 2098;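 active = more than half of replicate wells show activity change below -50%, luminescence cut by over half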;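 also: luciferase reports HSF-1 transcriptional activity via heat shock element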
TROY signal inh: TROY signaling inhibition; Q293 LMP1-TROYcd NF-kB luciferase reporter, 4 h; inhibition, % at 10 µM; 0.98% of 360,000 active; AID 1347056;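 active = compounds whose plate-normalised and pattern-corrected inhibition of the luciferase reporter signal at the single screening dose is 50% or more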
Large screens that a line does not name were inactive. This is a sample that favours compounds with a hit; in the whole collection about 4.7% have one here.

O=C(c1ccccc1Cl)N(C(=O)c1ccccc1Cl)c1nccc(-c2cccs2)n1	TWEAK Fn14 block 77, TROY signal inh 67
OC(c1cccc(Cl)c1)c1nc(-c2ccc(Cl)cc2)cs1 (stereo not given)	none (no result: EBV LMP1 NFkB, HSF-1 act, HSP90 inh, HSF1 inh)
Cc1nn(CC(=O)Nc2ccc3c(c2)nc(CCN2CCCCC2)n3C)c(=O)c2ccccc12	HSF-1 act 53.4
COc1ccc(C(=O)Nc2nc3ccccc3s2)cc1OC	HSF-1 act 71
CC1Cc2ccccc2N1C(=O)Cn1nnc(-c2ccccc2NC(=O)C2CCC2)n1 (stereo not given)	TROY signal inh 59
O=C1N/C(=C/c2cccn2-c2ccccc2)C(=O)N1Cc1ccc(F)cc1	none
CN(C)c1ccc(CNC(=O)C2Cc3c(-c4ccccc4Oc4ccccc4)ccnc3O2)cc1 (stereo not given)	none (no result: EBV LMP1 NFkB, HSF-1 act, HSP90 inh, HSF1 inh)
CC1=C(C(=O)N2CCOCC2)CC(CC(=O)NCC2CCCCC2)C(=O)N1Cc1ccccc1 (stereo not given)	none (no result: HSF-1 act, HSP90 inh, HSF1 inh)
O=C(N=Nc1c(O)[nH]c2ccccc12)c1cccs1	HSF-1 act 76.4
Cc1cccc(N2CCN(C(=O)c3ccc(CS(=O)Cc4cccc(Cl)c4)o3)CC2)c1C (stereo not given)	none
COC(=O)c1cccc(NC(=O)c2onc3c2CCCC3)c1	none
Cc1ccccc1C1NC(=O)c2ccccc2O1 (stereo not given)	TWEAK Fn14 block 88
CSc1ccc(CN(C)Cc2cc(=O)oc3c(C)c(C)ccc23)cc1	HSF1 inh -69
Cc1ccc(-c2nn(-c3ccccc3)cc2CN(C)C(=O)CCC(=O)O)cc1C	HSF1 inh -55.3
Cc1cccc(NC(=O)Nc2c(C)n(C)n(-c3ccccc3)c2=O)c1C	EBV LMP1 NFkB 49
O=c1cc(N=Nc2ccc(Cl)cc2)[nH]c(=O)[nH]1	TWEAK Fn14 block 58.3
CC1(Oc2ccc3ccccc3c2)CCN(Cc2cccn2-c2nccs2)C1 (stereo not given)	none (no result: EBV LMP1 NFkB, HSF-1 act, HSP90 inh, HSF1 inh)
O=C(c1ccsc1)N1CCCC(N2CCN(c3ccccc3F)CC2)C1 (stereo not given)	TWEAK Fn14 block 94.7
Oc1ccc(-c2csc(-c3cccnc3)n2)cc1O	none
COc1ccc(S(=O)(=O)NC(=O)C2(C)CCN2C(=O)C2(c3ccc(Cl)cc3)CCC2)cc1 (stereo not given)	none (no result: EBV LMP1 NFkB, HSF-1 act, HSP90 inh, HSF1 inh)
CCCC(=O)N1CCCC1(C)C(=O)Nc1ccc(-n2cncn2)cc1 (stereo not given)	none (no result: EBV LMP1 NFkB, HSF-1 act, HSP90 inh, HSF1 inh)
Cc1ccc(NC(=O)CSc2ncnc3ccccc23)cc1S(=O)(=O)N1CCCCC1	TWEAK Fn14 block 72
CC(=O)Nc1ccc(S(=O)(=O)Nc2ccc3[nH]c(=O)[nH]c3c2)cc1	TWEAK Fn14 block 54
Cc1cc(C(=O)N2CCC2(C)C(=O)Nc2ccc3[nH]ncc3c2)nn1C (stereo not given)	none (no result: EBV LMP1 NFkB, HSF-1 act, HSP90 inh, HSF1 inh)
CCOC(=O)c1c(C)[nH]c(C)c1S(=O)(=O)N1CCC(c2ccccc2)C1 (stereo not given)	none
COc1ccc([C@H]2CN(Cc3ccccc3)C(=O)[C@@H]2CC(=O)Nc2ccccc2)cc1	none (no result: HSF-1 act, HSP90 inh, HSF1 inh)
O=C1CC(N2CCCCC2)C(=O)N1c1ccccc1 (stereo not given)	HSF1 inh -53
C[C@@H]1CN([C@@H](C)CO)C(=O)c2cc(NC(=O)C3CCCCC3)ccc2O[C@@H](C)CCCCO[C@@H]1CN(C)Cc1ccncc1	none (no result: HSF-1 act, HSP90 inh, HSF1 inh)
O=C(NC(=S)Nc1ccc(CN2CCOCC2)cc1)c1ccc(-c2cccc(Cl)c2)o1	TROY signal inh 58
Cc1nc(NC(=O)C(C)(C)C)sc1-c1csc(N)n1	none (no result: HSF-1 act, HSP90 inh, HSF1 inh)
CN(C)C=NC(=O)c1cc(C(=O)c2ccc(C(C)(C)C)cc2)c[nH]1	HSF-1 act 50.4
CC(C)C(NC(=O)OCc1ccccc1)C(=O)NC(Cc1c[nH]c2ccccc12)C(=O)O (stereo not given)	none (no result: EBV LMP1 NFkB, HSF-1 act, HSP90 inh, HSF1 inh)
Nc1nc(SCC(=O)C23CC4CC(CC(C4)C2)C3)n[nH]1	TWEAK Fn14 block 72 (no result: TROY signal inh)
CC1(C(=O)NS(=O)(=O)c2ccc(C#N)cc2)CCN1C(=O)Cc1ccc(-c2ccccc2)cc1 (stereo not given)	none (no result: EBV LMP1 NFkB, HSF-1 act, HSP90 inh, HSF1 inh)
CCN(CC)CCCNC(=O)CCC(=O)NNc1nc2ccccc2c2nc(C)nn12	none
CCN(CC)C(=O)CSC1=N/C(=C/c2ccco2)C(=O)N1c1ccc(OC)c(Cl)c1	HSF-1 act 67
CCOc1ccc(-c2nc(CSCC(=O)NC3CCN(Cc4ccccc4)CC3)c(C)o2)cc1	none (no result: HSF-1 act, HSP90 inh, HSF1 inh)
CCOc1ccc(-c2nc(CSCC(=O)NCc3ccco3)c(C)o2)cc1	EBV LMP1 NFkB 60, TWEAK Fn14 block 65, HSF1 inh -72
Cc1c(C(=O)NN)nn(-c2ccc(Cl)cc2)c(=O)c1C#N	TWEAK Fn14 block 65, TROY signal inh 55 (no result: HSF-1 act, HSF1 inh)
Clc1ccccc1-c1cnc2sc(NCc3ccc4c(c3)OCO4)nn12	none (no result: EBV LMP1 NFkB, HSF-1 act, HSP90 inh, HSF1 inh)
COc1ccc(CC(=O)NCc2nn(-c3ccccc3)nc2C)cc1OC	none (no result: HSF-1 act, HSF1 inh)
Cc1cc(C(=O)Nc2nc3c(s2)CCCC3)no1	TWEAK Fn14 block 61
CCc1nc(NCC2CCCN2CC)c2nnn(Cc3ccccc3F)c2n1 (stereo not given)	TWEAK Fn14 block 69
COc1ccc2[nH]c(=O)c(CN(CCO)S(=O)(=O)c3ccc(C)cc3)cc2c1	none
Cc1ccccc1-c1nnc(-c2ccccc2)o1	none
CC(C)CCC[C@@H](C)[C@H]1CC[C@H]2[C@@H]3C(=O)C=C4C[C@@H](O)CC[C@]4(C)[C@H]3CC[C@]12C	none (no result: HSP90 inh)
OC[C@@H]1CN(Cc2ccc(F)cc2)C[C@H](n2cnc3c(N4CCN(c5ccccc5)CC4)ncnc32)O1	none (no result: EBV LMP1 NFkB, HSF-1 act, HSP90 inh, HSF1 inh)
CCOC(=O)c1c(NC(=O)c2cccs2)sc2c1CCN(C(=O)OCC)C2	HSF-1 act 71 (no result: TROY signal inh)
CCCCNC(=O)C1(C)CCCCN1C(=O)c1ccc2c(c1)CCO2 (stereo not given)	none (no result: EBV LMP1 NFkB, HSF-1 act, HSP90 inh, HSF1 inh)
CS(=O)(=O)c1nc(-c2ccc(Br)cc2)cc(-c2ccccc2)c1C#N	TROY signal inh 63.5
Cc1ccc(C2NC(=O)c3ccccc3N2)s1 (stereo not given)	HSF-1 act 67
O=C(CSc1nnc(-c2ccccn2)o1)Nc1ccccc1Cl	HSF-1 act 51
O=C(Nc1cccc(-c2ccc(N3CCCCC3)nn2)c1)c1ccc(Br)o1	none (no result: HSP90 inh)
Cn1cc([N+](=O)[O-])c(C(=O)Nc2nccs2)n1	HSF-1 act 77
CCCCC[C@H](C)N1C[C@H](COCc2ccccc2)Oc2cc(N3CCC[C@H]3COC)ccc2S1(=O)=O	none (no result: EBV LMP1 NFkB, HSF-1 act, HSP90 inh, HSF1 inh)
O=C(Nc1nc2cc3c(cc2s1)OCCO3)c1ccc([N+](=O)[O-])o1	HSF-1 act 104
COC(=O)C1=NN(C(=O)c2ccccc2)C(C)(O)C1 (stereo not given)	none
CC(C)Cn1c(C(C)C)nc([N+](=O)[O-])c1Sc1ccc(Cl)cn1	none
